Screens (PubChem BioAssay)
DYRK1A inh: Dyrk1A (rat) kinase inhibition; ADP-Glo luminescence, NFATc1 peptide; inhibition, % at 12.5 µM; 310,000 tested, 0.43% active; in the data active = inhibition above about 50%;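 note: plate controls were vehicle with enzyme for no effect and no enzyme for full effect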
dFosB act-1: activators of mouse delta FosB homodimer; P13346; purified delta FosB, TAMRA-CDK5 oligo fluorescence polarization; percent of positive-control signal above neutral wells; activation, % at 25 µM; 340,000 tested, 0.99% active;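 active = mean activation above about 17%, with every replicate also reaching it, limit read from the data, passing the limit was not always enough; inconclusive = only one of the two conditions met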
Target sequence (P13346 whole entry, looked up): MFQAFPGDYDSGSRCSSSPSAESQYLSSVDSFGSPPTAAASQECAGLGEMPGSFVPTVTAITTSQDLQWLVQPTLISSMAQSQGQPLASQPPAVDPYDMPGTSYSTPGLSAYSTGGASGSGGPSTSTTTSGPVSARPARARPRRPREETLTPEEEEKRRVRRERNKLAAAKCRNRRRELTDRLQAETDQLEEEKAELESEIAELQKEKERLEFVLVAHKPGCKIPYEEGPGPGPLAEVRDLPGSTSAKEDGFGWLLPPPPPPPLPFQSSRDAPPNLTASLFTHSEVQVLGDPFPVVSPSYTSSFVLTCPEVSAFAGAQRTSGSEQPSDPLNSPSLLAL
Beta2AR agonist: human beta-2 adrenergic receptor agonism by FAP; P07550; Am2.2-beta2AR cells, FAP receptor internalization, flow cytometry; response, % (test concentration not listed); 340,000 tested, 0.43% active;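 active = response above a set limit, near 3 SD of response in nonfluorescent compounds, cut at about 42% in these data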
Target sequence (P07550 whole entry, looked up): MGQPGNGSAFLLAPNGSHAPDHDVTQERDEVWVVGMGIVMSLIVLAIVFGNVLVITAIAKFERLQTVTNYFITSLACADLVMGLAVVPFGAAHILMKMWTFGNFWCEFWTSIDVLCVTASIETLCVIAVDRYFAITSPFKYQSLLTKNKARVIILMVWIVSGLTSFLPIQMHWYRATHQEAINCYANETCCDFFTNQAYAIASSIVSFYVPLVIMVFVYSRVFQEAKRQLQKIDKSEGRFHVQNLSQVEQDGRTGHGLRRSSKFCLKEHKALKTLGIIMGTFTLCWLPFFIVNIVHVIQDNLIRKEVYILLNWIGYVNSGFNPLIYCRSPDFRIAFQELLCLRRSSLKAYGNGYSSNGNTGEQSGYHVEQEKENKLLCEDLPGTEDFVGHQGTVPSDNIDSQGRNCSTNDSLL
A1 inh: inhibitors of the anti-apoptotic protein A1, read as caspase activation; MEF A1-2A-BIM cells, Caspase-Glo 3/7 luminescence, 3 h; percent of clofoctol response, vehicle zero; caspase activation, % (no concentration beside the values); 330,000 tested, 0.066% active;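 active = over half of replicate activation scores above 10%, or exactly half above 10 with the replicate mean above 10; inconclusive = replicate mean below 10 yet half the replicates above 10; inactive = over half of replicates below 10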
dFosB act-2: delta FosB (mouse) homodimer activation; shares compounds with dFosB act-1; purified delta FosB, TAMRA-CDK5 oligo fluorescence polarization; normalised: neutral wells 0, positive control 100; activation, % at 24.9 µM; 2,400 tested, under 10 active; AID 588690;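 active = highest replicate activation at or above 34% and every replicate reaching that threshold; inconclusive = meets only one of the two criteria; inactive = meets neither criterion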;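 note: higher polarization means more probe DNA bound by delta FosB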
Dyrk1A artifact: counter-screen for Dyrk1A inhibitors: ADP-Glo luciferase artifacts; shares compounds with DYRK1A inh; ADP-Glo luciferase artifact assay, no Dyrk1A, luminescence; AC50, µM (highest dose often 12 µM), for the others: top-dose activity change, negative = inhibition; 1,300 tested, under 10 active; AID 588348;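 active = fitted half-maximal dose AC50 no more than ten times the top valid tested dose, with luminescence dropping as dose rises; inconclusive = poor fit, or flat fit with 30 to 70% inhibition; inactive = the rest, signal increases included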
Beta2AR ag CP1: agonists of human beta-2 adrenergic receptor; shares compounds with Beta2AR agonist; percent response (surface receptor), % at 10 µM; 1,100 tested, 25% active; Am2.2-beta2AR cells, FAP surface receptor, flow cytometry; hits give low values;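 active = surface receptor percent response at or below 58%, roughly 3 SD from nonfluorescent compounds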
B2AR FAP counter: fluorescence artifact in beta-2AR agonist FAP counterscreen. shares compounds with Beta2AR agonist. Am2.2 cells, FAP fluorogen flow cytometry; hits give low values. calls only at 10 µM. 1,100 tested, under 10 active. AID 588765;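 active = percent response below a set limit in fluorescence channel 1 and below 50% in channel 8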
* hit, by the source's call; i = inactive; u = inconclusive; x = no result given; ! = not active in a repeat. Rows were chosen to be rich in hits. Some 1.6% of all compounds tested hit in one or more screens of this group.

SMILES | DYRK1A inh | dFosB act-1 | Beta2AR agonist | A1 inh | Dyrk1A artifact | others
C=CCN1C(=O)c2oc3ccccc3c(=O)c2C1c1ccc(O)c(OC)c1 (stereo not drawn) | -8.7 | 3.5 | -13.6 | -0.3 | x | Beta2AR ag CP1=123.2;B2AR FAP counter=i
O=C(N/N=C/c1cccc(OC(=O)c2cccc(Br)c2)c1)c1cccnc1 | 0.7 | 10.5 | 10.5 | -0.3 | x
Cc1cccc(C)c1-n1c(C)nn(CC2CC2)c1=O | x | -2.9 | 0.1 | 0.2 | x
Cc1ccc(CNC(=O)CCCc2c[nH]c3ccccc23)cc1 | -1.2 | -12.6 | 51.5* | 1.4 | x | Beta2AR ag CP1=103.9;B2AR FAP counter=i
CCOc1ccc(NC(=O)Cn2nnc(-c3ccccc3NC(=O)C3CC3)n2)cc1 | -3.4 | 59.8* | -3.3 | -0.1 | x | dFosB act-2=0.9;Beta2AR ag CP1=123.0;B2AR FAP counter=i
Cc1ccc2nc(/C(C#N)=C\c3cc(O)ccc3[N+](=O)[O-])[nH]c2c1 | 76.9* | 7.2 | -4.4 | 1.4 | 6.0%
CCc1ncc(/C=C2\C(=O)Nc3ccccc32)[nH]1 | 56.6* | -2.9 | -3.9 | -2.2 | 6.5%
Cn1c(=Nc2ccc(N3CCOCC3)cc2)ccc2ccccc21 | -0.5 | -4.4 | -1.1 | 0.8 | x
COc1cc(/C=C2\SC(N3CCC(C)CC3)=NC2=O)ccc1O | 76.8* | -13.5 | 11.3 | 0.9 | 11.8%
CCc1ccccc1NC(=O)CNC(=O)CNC(=O)c1cccs1 | 0.8 | 1.3 | 0.2 | 0.7 | x
O=C(Cn1cc(COc2ccccc2C(F)(F)F)nn1)c1ccc(O)cc1 | 50.8* | -5.2 | 5.2 | x | 9.0%
Cc1c(C(=O)Nc2ccc(S(=O)(=O)N(C)C3CCN(C)CC3)cc2)oc2c(Cl)cccc12 | 11.4 | -44.0 | 11.8 | -0.6 | x
NS(=O)(=O)c1ccc(NC(=O)c2cccc(N3C(=O)c4ccccc4C3=O)c2)cc1 | 1.0 | 111.3* | 85.5* | -0.3 | x | dFosB act-2=5.4;Beta2AR ag CP1=41.8*;B2AR FAP counter=i
CC1CCCN(C(=O)COC(=O)c2ccc[nH]c2=O)C1 (stereo not drawn) | 2.7 | -2.8 | 51.0* | 0.8 | x | Beta2AR ag CP1=97.9;B2AR FAP counter=i
O=C(COC(=O)c1nc(Cl)c(Cl)c(Cl)c1Cl)NCc1ccccc1 | -2.7 | -9.0 | 12.2 | x | x
O=C(NCC1OCCc2ccccc21)c1ccc(NC(=O)c2ccccc2Cl)cc1 (stereo not drawn) | 0.6 | 2.4 | -3.6 | 0.0 | x
O=C(CSc1ccccc1)N/N=C/c1ccccc1O | -1.3 | 1.4 | -1.7 | 0.1 | x
Cc1ccccc1NC(=O)CSc1[nH]c(=O)cc(C)c1C#N | 57.8* | -0.5 | -0.3 | 0.0 | 7.6%
Cc1ccc(S(=O)(=O)Nc2ccc(O)c3ncccc23)cc1 | 6.0 | 2.1 | 1.5 | -0.8 | x
Oc1ccc(/C=N/n2c(-c3ccccc3)n[nH]c2=S)cc1 | 55.2* | 1.3 | 0.9 | 0.0 | 8.6%
Cn1c2ccccc2c(=O)c2ccc(C#CC3(N)CCCCC3)cc21 | 58.4* | -17.2 | 9.0 | -0.5 | 9.3%
O=C1SC(c2ccccc2)=C/C1=C\N1CCCCC1 | 68.2* | -7.8 | -3.7 | -0.1 | 7.9%
Nc1ncnc(N)c1N=Nc1ccccc1 | 54.4* | -2.6 | 3.0 | 2.1 | 8.6%
CCC(=O)N1C(Cc2ccccc2)COC1(C)C (stereo not drawn) | 1.0 | -0.3 | -0.6 | 0.5 | x | Beta2AR ag CP1=104.8;B2AR FAP counter=i
COc1ccc(C)cc1N1C(=N)/C(=C2/Nc3ccccc3S2)C(c2ccccc2)C1=O (stereo not drawn) | 1.5 | 1.9 | 45.1* | 1.2 | x | Beta2AR ag CP1=84.7;B2AR FAP counter=i
SMILES | DYRK1A inh | dFosB act-1 | Beta2AR agonist | A1 inh | Dyrk1A artifact | others
COc1cc(/C=C2/C(=N)N3C(SC)=NSC3=NC2=O)ccc1OC(=O)c1ccco1 | 57.6* | -12.9 | -11.6 | -5.7 | 10.8%
CCc1ccc2nc(NC(=O)C3CCN(c4ncnc5sc(C)c(C)c45)CC3)sc2c1 | x | 10.9 | -1.4 | -0.2 | x
Cc1ccc(S(=O)(=O)N2CCN(C(=O)CSc3ccccn3)CC2)c(C)c1 | -1.2 | -0.7 | 0.5 | -0.4 | x
O=C(Nc1ccc(Cl)c(Cl)c1)OCc1cnc(Cl)s1 | 58.9* | -0.3 | 4.6 | -0.4 | 7.4%
COC(=O)c1ccc(/C=C2/SC(=S)N(CCC(=O)NCCCN3CCOCC3)C2=O)cc1 | -3.4 | -0.2 | -7.0 | -0.5 | x
C[C@@H]1C=C(C(=O)NCc2nc3ccccc3[nH]2)O[C@H](OCCCCO)C1 | 51.3* | 0.8 | -6.2 | 0.2 | 10.8%
COC(=O)CSc1nc(N)c(C#N)c(C(C)C)c1C#N | 50.1* | -0.7 | 32.8 | -0.6 | 8.8%
CCC(=O)c1ccccc1OCCCN1CCC(Cc2ccccc2)CC1 | -2.0 | -3.9 | -0.2 | 0.0 | x
N#Cc1nc(-c2ccccc2Cl)oc1NCC1CCCO1 (stereo not drawn) | 60.0* | -6.5 | -24.0 | 0.1 | 12.0%
Cc1ccc(NC(=O)CNCc2cccs2)c(Br)c1 | 1.6 | -5.9 | 5.3 | 0.6 | x
COc1ccc([C@H]2/C=C\CN(C(=O)CC(C)(C)C)[C@@H](C)C(=O)N2Cc2ccc(F)cc2)cc1 | -0.5 | -6.8 | -7.6 | -0.2 | x
CC(NC(=O)COC(=O)c1ccc([N+](=O)[O-])s1)c1ccccc1 (stereo not drawn) | 55.9* | -3.0 | 10.1 | 3.0 | 7.9%
COCc1ccc(CN2CCCC(C(=O)Nc3ccc(-c4cccc(OC)c4)cc3)C2)o1 (stereo not drawn) | -2.4 | -4.0 | 29.6 | -0.3 | x | Beta2AR ag CP1=116.2;B2AR FAP counter=i
COCC(C)NC(=O)CCS(=O)(=O)c1nc(-c2ccc(OC)cc2)cc(C(F)(F)F)n1 (stereo not drawn) | -5.0 | 1.4 | 52.6* | -0.1 | x | Beta2AR ag CP1=24.6*!;B2AR FAP counter=i
CCC(NC(C)C)C(O)c1ccc(O)c(O)c1 (stereo not drawn) | 8.4 | 11.6 | 19.5 | 0.1 | x | Beta2AR ag CP1=42.3*;B2AR FAP counter=i
CCOC(=O)c1ccc(NC(=O)CN2C(=O)CN(C(C)=O)C2=S)cc1 | x | 1.9 | -5.7 | -0.6 | x
COc1ccc2nc(C)cc(Nc3ccc(C)cc3)c2c1 | 4.8 | 8.3 | 5.8 | -1.4 | x
CN(C)S(=O)(=O)c1cccc(NC(=S)Nc2cccc3cnccc23)c1 | 55.8* | -7.6 | 4.4 | x | 8.1%
Cc1cccc(-c2nnc(SCc3nc4ccccc4[nH]3)n2Cc2ccco2)c1 | 6.2 | -6.3 | -4.4 | 0.4 | x | Beta2AR ag CP1=115.5;B2AR FAP counter=i
CC(=O)Nc1ccc(S(=O)(=O)N2CCC(Oc3ccc(-n4cnnn4)cc3)CC2)cc1 | -10.2 | 15.3 | 88.1* | 0.6 | x | Beta2AR ag CP1=11.6*;B2AR FAP counter=i
O=[N+]([O-])c1ccc(S(=O)(=O)c2cccc(C(F)(F)F)c2)nc1 | x | -4.7 | 56.7* | -0.1 | x | Beta2AR ag CP1=24.2*;B2AR FAP counter=i
CC(=O)c1cccc(NC(=O)Nc2cccs2)c1 | 53.1* | -0.4 | -2.5 | 1.2 | 10.2%
O=C(c1ccc(-c2nnc(Nc3ccccc3)c3ccccc23)cc1)N1C[C@H]2C[C@H](C1)c1cccc(=O)n1C2 | -3.7 | -3.8 | 7.4 | 0.4 | x | Beta2AR ag CP1=79.4;B2AR FAP counter=i
O=C1c2ccccc2-c2onc3ccc(N4CCCC4)c1c23 | 76.7* | -131.1 | -9.6 | x | 9.5%
CC(C)C(NC(=O)c1cccs1)C(=O)NC1=NCCS1 (stereo not drawn) | 1.2 | 8.7 | 2.7 | 1.2 | x
COC(=O)c1ccc2c(c1O)C(=O)c1ccccc1C2=O | 6.5 | -4.6 | 3.2 | -5.9 | x
CN(c1ccccc1)S(=O)(=O)c1cccc(C(=O)Nc2cccc(C(=O)NC3CC3)c2)c1 | 4.3 | -3.5 | 50.9* | x | x | Beta2AR ag CP1=12.5*;B2AR FAP counter=i
CC(C)C(=O)Nc1nnc(S(=O)(=O)N(C)c2ccc(Cl)cc2)s1 | -2.6 | -1.9 | -3.4 | 1.0 | x
